Compound activity as filed in PubChem BioAssay.
aDG glyco up: activators of alpha-DG glycosylation, primary screen, uHTS, Pro5-aDG cells, AlphaScreen; alpha-DG glycosylation AlphaScreen (IIH6); 0% Pro5, 100% B10-LARGE cell signal; activation, % at 10 µM; hit rate 0.22% among 360,000; AID 624168, 2012;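 active = activation of at least 8% versus controls, or a plate z-score of at least 8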;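 also: Pro5 are CHO cells carrying HIG-tagged alpha-DG that lacks glycosylation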
Cardio protect: cardioprotection against H2O2-induced cell death, primary screen, uHTS, H9c2 cells, ATPLite luminescence; H9c2 cardiomyocytes, H2O2 injury protection, 2 h; protection from H2O2 cell death, % at 20 µM; hit rate 0.63% among 360,000; AID 588492, 2011;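 active = compounds giving at least 50% protection of heart cells from peroxide-induced death in the single-dose screen, raw or plate-pattern-corrected value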;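 also: 0% = DMSO wells with peroxide and 100% = DMSO wells without peroxide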
Glyco luc inh: increase of ERlucT glycosylation luciferase signal, primary screen, N-linked glycosylation inhibitor project, D54 ERlucT cells, luminescence, set 2 | reporter increase, % at 12.5 µM | D54 ERlucT glycosylation luciferase reporter, 24 h; percent of 100 nM tunicamycin response | hit rate 0.23% among 360,000;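 active = mean luciferase reporter signal, scaled so untreated is 0 and the glycosylation-blocking control 100, at or above a set limit in every replicate; inconclusive = mean reaches the limit but not every replicate does; inactive = mean below the limit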;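 also: luciferase carries N-glycosylation sites so blocking glycosylation raises the light; 0% = median of neutral control wells and 100% = median of 100 nM tunicamycin wells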
ARNT TACC3 PPI: disruptors of ARNT/TACC3 protein interaction, primary screen, biochemical, AlphaScreen, single concentration. hit rate 0.66% among 390,000. inhibition, % at 9.99 µM. AID 623870, 2012. AlphaScreen His-ARNT PAS-B/GST-TACC3 binding, luminescence; TACC3 fragment carries E629A point mutation;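 active = mean inhibition of replicates at least 50% and at least half of replicates each reaching 50%; inconclusive = half or more replicates reach 50% but mean below 50%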;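 also: 0% = complete ARNT plus TACC3 wells and 100% = ARNT alone without TACC3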
Vif imaging: HIV Vif self-association inhibitors, primary screen, imaging, HEK293T, single point | hit rate 0.35% among 340,000 | HEK293T cells, Vif self-association by quenched fluorescence, 24 h | inhibition, % at 7.49 µM; in the data active = inhibition above about 50%, passing the limit was not always enough; inconclusive = no clear call, values can overlap the other calls; inactive = below about 31%
The depositor's hits bear a star. Compounds with a hit are over-represented: about 1.7% of the library has one in this group of screens.

How did Cc1ccc(C(=O)N(CCCN(C)C)c2nc3ccc(Cl)cc3s2)cc1C do in these assays?
aDG glyco up: 2; Cardio protect: 14; Glyco luc inh: -2; ARNT TACC3 PPI: 15; Vif imaging: -4

Results for O=C(c1ccccc1)C1OC1C(=O)c1ccccc1 (configuration not stated) ?
aDG glyco up: 0; Cardio protect: -10; Glyco luc inh: -8; ARNT TACC3 PPI: 7; Vif imaging: 73*

How did Clc1ccc(CNc2ncccn2)cc1 do in these assays?
aDG glyco up: 0; Cardio protect: 2; Glyco luc inh: -4; ARNT TACC3 PPI: 5; Vif imaging: -8

What do the screens show for `CN(C)NC(=O)c1ccc([N+](=O)[O-])s1`?
aDG glyco up: 0; Cardio protect: -2; Glyco luc inh: 5; ARNT TACC3 PPI: 2; Vif imaging: -8

Results for Cc1cccc(/C=N/NC(=O)c2ccncc2)n1 ?
aDG glyco up: 0; Cardio protect: 8; Glyco luc inh: 0; ARNT TACC3 PPI: 63*; Vif imaging: -12

Results for COc1ccnc(CSC(N)=Nc2ccc(F)cc2)c1 ?
aDG glyco up: 0; Cardio protect: -8; Glyco luc inh: 3; ARNT TACC3 PPI: 82*; Vif imaging: 2

Results for Cc1ccccc1C(=O)Nc1cccc(C(=O)N/N=C/c2cc(Cl)cc([N+](=O)[O-])c2O)c1 ?
aDG glyco up: 0; Cardio protect: 34; Glyco luc inh: 3; ARNT TACC3 PPI: 52*; Vif imaging: 2

Results for CCCc1cn(CC[C@@H]2CC[C@@H](NS(=O)(=O)c3ccc(-c4ccccc4)cc3)[C@@H](CO)O2)nn1 ?
ARNT TACC3 PPI: -33

Results for C=CCn1c(Cc2ccccc2)n[nH]c1=S ?
aDG glyco up: 0; Cardio protect: -5; Glyco luc inh: 2; ARNT TACC3 PPI: -1; Vif imaging: 2

Results for N#Cc1ccc(OCC(=O)Nc2ccc3[nH]c(=O)[nH]c3c2)cc1 ?
aDG glyco up: 0; Cardio protect: 2; Glyco luc inh: 4; ARNT TACC3 PPI: 1; Vif imaging: 2

How did Cc1cc(=O)[nH]c(NN=Cc2cc(Br)ccc2O)n1 do in these assays?
aDG glyco up: 2; Cardio protect: 42; Glyco luc inh: -10; ARNT TACC3 PPI: 64*; Vif imaging: -6

How did COc1ccc(S(=O)(=O)N(CCCN2CCCC2=O)Cc2cc3cc(C)c(C)cc3[nH]c2=O)cc1 do in these assays?
aDG glyco up: 0; Cardio protect: 47*; Glyco luc inh: 2; ARNT TACC3 PPI: -1; Vif imaging: -4

What do the screens show for `Cc1ccc(-n2c(C)c(C)c3c(NCCO)ncnc32)cc1`?
aDG glyco up: 0; Cardio protect: -1; Glyco luc inh: 3; ARNT TACC3 PPI: 27*; Vif imaging: 9

Results for C[C@H](CO)N1C[C@H](C)[C@@H](CN(C)CC2CCCCC2)Oc2ccc(NC(=O)Nc3cccc4ccccc34)cc2CC1=O ?
ARNT TACC3 PPI: 47*

Results for CC(C)(C)N(Cc1ccccc1)C(=O)COC(=O)Cn1[nH]c(=O)c2ccccc2c1=O ?
aDG glyco up: 0; Cardio protect: 27; Glyco luc inh: 3; Vif imaging: 2

Results for Cc1cnc(C(=O)OCC(=O)N2c3ccccc3CC2C)cn1 (configuration not stated) ?
aDG glyco up: 0; Cardio protect: -4; Glyco luc inh: 1; ARNT TACC3 PPI: -1; Vif imaging: -1

How did COc1cccc(C(=O)N/N=c2\oc3c(OC)cccc3cc2C(=O)NCc2ccccc2)c1 do in these assays?
aDG glyco up: 0; Cardio protect: 76*; Glyco luc inh: -3; ARNT TACC3 PPI: -2; Vif imaging: -4

Results for C[C@@H]1CCCCO[C@@H](CN(C)C(=O)CCCN(C)C)[C@H](C)CN([C@H](C)CO)C(=O)c2cc(NC(=O)c3ccccc3)ccc2O1 ?
ARNT TACC3 PPI: 3

Results for CCOc1ccccc1NC(=S)Nc1ccc2cn[nH]c2c1 ?
aDG glyco up: 0; Cardio protect: -10; Glyco luc inh: -1; ARNT TACC3 PPI: active; Vif imaging: -2

How did NC(=O)c1nsc(C(=O)N(c2cccc(F)c2)C(C(=O)NC2CCCC2)c2ccco2)c1N (configuration not stated) do in these assays?
aDG glyco up: 0; Cardio protect: 0; Glyco luc inh: -8; ARNT TACC3 PPI: 3; Vif imaging: 12

How did Cc1cc2c(=Cc3ccc(N(C)C)cc3)c3ccccc3n2[n+]1C do in these assays?
aDG glyco up: 2; Cardio protect: -21; Glyco luc inh: 66*; ARNT TACC3 PPI: 33; Vif imaging: -24

How did C[C@@H]1CN([C@@H](C)CO)C(=O)c2cccc(NS(=O)(=O)c3cn(C)cn3)c2O[C@H]1CN(C)Cc1ccc(C(F)(F)F)cc1 do in these assays?
ARNT TACC3 PPI: -6

How did CCCC(=O)NC(c1ccc(C)cc1)c1ccc2cccnc2c1O (configuration not stated) do in these assays?
aDG glyco up: 0; Cardio protect: 35; Glyco luc inh: -11; ARNT TACC3 PPI: -24; Vif imaging: -9

What do the screens show for `COc1ccc(OCC(=O)Nc2cc3c(cc2C(=O)O)OCCCO3)cc1`?
aDG glyco up: 0; Cardio protect: 0; Glyco luc inh: 3; ARNT TACC3 PPI: -1; Vif imaging: 52*

How did Cc1cccc(-c2ccc([C@@H]3[C@@H](CO)N4CCCCN(Cc5cncnc5)C[C@H]34)cc2)c1 do in these assays?
ARNT TACC3 PPI: 7

Results for Cc1ccc(SCCC(=O)N/N=C/c2ccccc2O)cc1 ?
aDG glyco up: 1; Cardio protect: 65*; Glyco luc inh: -1; ARNT TACC3 PPI: 4; Vif imaging: -2

How did CCn1cc(C(=O)NCCCN2CCCC(C)C2)c(=O)c2cc(S(=O)(=O)N3CCc4ccccc4C3)ccc21 (configuration not stated) do in these assays?
aDG glyco up: 6; Cardio protect: -18; Glyco luc inh: -7; ARNT TACC3 PPI: 4; Vif imaging: 5

Results for CO[C@@H]1CN(C)C(=O)c2ccc(NC(=O)C3CC3)cc2OC[C@@H](C)N(C(=O)NC(C)C)C[C@@H]1C ?
ARNT TACC3 PPI: -8

How did CCOC(=O)N1CCN(S(=O)(=O)c2ccc(C(=O)Nc3sc4c(c3C(=O)OC)CCN(C)C4)cc2)CC1 do in these assays?
aDG glyco up: 0; Cardio protect: -19; Glyco luc inh: -13; Vif imaging: -10
